Data: ChEMBL document CHEMBL1961873, “Compounds: GSK PKIS; Assays: Nanosyn kinase panel” (2012)

What follows are molecules tested against Tyrosine-protein kinase Lyn (Homo sapiens) (UniProt P07948). Details: at 0.1 µM.
Chain of Tyrosine-protein kinase Lyn (Homo sapiens) (P07948 2-512 limits assumed): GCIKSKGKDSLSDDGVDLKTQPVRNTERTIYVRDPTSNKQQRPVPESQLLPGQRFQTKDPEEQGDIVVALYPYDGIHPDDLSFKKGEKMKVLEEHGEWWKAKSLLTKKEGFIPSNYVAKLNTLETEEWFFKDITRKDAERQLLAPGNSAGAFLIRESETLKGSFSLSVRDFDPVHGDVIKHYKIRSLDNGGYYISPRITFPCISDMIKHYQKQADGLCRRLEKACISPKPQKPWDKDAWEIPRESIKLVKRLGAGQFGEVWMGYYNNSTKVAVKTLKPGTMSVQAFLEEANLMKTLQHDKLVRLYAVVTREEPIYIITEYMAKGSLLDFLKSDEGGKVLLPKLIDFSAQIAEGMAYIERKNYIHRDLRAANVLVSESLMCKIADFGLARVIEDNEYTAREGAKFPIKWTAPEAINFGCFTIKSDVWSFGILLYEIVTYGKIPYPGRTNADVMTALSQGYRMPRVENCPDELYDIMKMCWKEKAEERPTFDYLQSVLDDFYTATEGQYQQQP
With `CN(c1ccc(NC(=O)Nc2ccc(OC(F)(F)F)cc2)cc1)c1ccnc(Nc2cccc(S(N)(=O)=O)c2)n1` the inhibition was 39.9%. `COc1ccc(-c2nn3ncccc3c2-c2ccnc(Nc3cccc(C(F)(F)F)c3)n2)cc1` gave an inhibition of 4.45%. For `COC(=O)c1ccc2c(c1)C(=Cc1cc(Br)c(O)c(Br)c1)C(=O)N2`, the inhibition was 3.81%. In the case of `Cc1ccc2c(-c3ccnc(Nc4cccc(C(F)(F)F)c4)n3)c(-c3ccccc3)nn2n1`, the inhibition is reported as 12.6%. For `NS(=O)(=O)c1ccc(Nc2cc(-c3cccc(O)c3)n[nH]2)cc1`, the inhibition was 6.83%. `COc1cc(/C=N/Nc2ncnc3c2cnn3C(C)C)ccc1O` showed an inhibition of 15.2%. For `Cc1ccc2c(c1)/C(=N/Nc1ccc(S(N)(=O)=O)cc1)C(=O)N2`, the inhibition was 0.12%. `OCc1ccc(-c2nc(-c3ccccn3)c(-c3ccc4c(c3)OCO4)[nH]2)cc1` was tested, and the inhibition was 6.03%. Work on `CC(C)c1ccc(Nc2nccc(-c3cnn4ncccc34)n2)cc1` yielded an inhibition of 4.07%. With `O=S(=O)(CCOCc1ccc(-c2ccc3ncnc(Nc4ccc(OCc5cccc(F)c5)c(Cl)c4)c3c2)o1)c1ccccc1` the inhibition was 1.13%. Work on `O=C1Nc2ccccc2/C1=C/Nc1ccc2[nH]c(=O)[nH]c2c1` yielded an inhibition of 10.5%. Work on `CCCN1CCCC(c2ccc(Nc3nc(Nc4cc(F)ccc4C(N)=O)c4cc[nH]c4n3)c(OC)c2)C1` (centres undefined) yielded an inhibition of 7.48%. For `CN(C)c1cc2c(Nc3ccc4c(cnn4Cc4ccccc4)c3)ncnc2cn1`, the inhibition was 2.67%. `CCS(=O)(=O)c1ccc(OC)c(Nc2nccc(N(C)c3ccc4c(C)n[nH]c4c3)n2)c1` showed an inhibition of 45.7%. For `CCn1c(-c2nonc2N)nc2c(C#CC(C)(C)O)nc(OCCNC)cc21`, the inhibition was 5.06%. With `COc1cc(Nc2nccc(-c3cnn4ncccc34)n2)cc(OC)c1` the inhibition was 3.81%.

These molecules were tested against Tyrosine-protein kinase Lyn (Homo sapiens) (UniProt P07948). Details: at 1 µM.
`COc1cccc(-n2ncc3c(N/N=C/c4ccc(C)cc4)ncnc32)c1` showed an inhibition of 23.2%. With `COc1cc2ncnc(Nc3ccc4c(cnn4Cc4ccccc4)c3)c2cc1OC` the inhibition was 46.1%. For `Cc1ccc(NC(=O)CC2CC2)cc1-c1ccc(C(=O)NCC2CC2)cc1`, the inhibition was 7.19%. With `COc1ccc2ncnc(Nc3ccc(OCc4ccccc4)cc3)c2c1` the inhibition was 6.36%. `Nc1nccc(-c2c(-c3ccc(F)cc3)ncn2CCCN2CCOCC2)n1` was tested, and the inhibition was 9.61%. Molecule `CN(C)C(=O)O[C@@H]1CN[C@@H](C#Cc2cc3ncnc(Nc4ccc(OCc5cccc(F)c5)c(Cl)c4)c3s2)C1` has an inhibition of 2.73%. `Cc1cc(O)cc(C)c1/C=C/c1cncc(C(=O)N(C)C)c1` gave an inhibition of 7.54%. `Cc1cc(-c2ccccn2)cc(C)c1/C=C/c1cncc(-c2nn[nH]n2)c1` gave an inhibition of 14%. Work on `CN(C)C(=O)O[C@H]1CN[C@H](C#Cc2cc3ncnc(Nc4ccc(OCc5cccc(F)c5)c(Cl)c4)c3s2)C1` yielded an inhibition of 4.57%. In the case of `Oc1cccc(-c2nc(-c3ccccc3)[nH]c2-c2ccncc2)c1`, the inhibition is reported as 31.3%. `c1ccc(Cc2nc3ccc(Nc4ncnc5ccccc45)cc3[nH]2)cc1` gave an inhibition of 10.3%. `CCn1c(-c2nonc2N)nc2ccc(F)cc21` was tested, and the inhibition was 9.59%. For `Cc1ccc2c(-c3ccnc(Nc4ccc5c(c4)OCCO5)n3)c(-c3ccc(C(F)(F)F)cc3)nn2n1`, the inhibition was 6.17%. `N#Cc1c(NC(=O)c2ccccc2F)sc2c1CCCC2` gave an inhibition of 0.22%. `CCOc1nccc2c1nc(-c1nonc1N)n2CC` was tested, and the inhibition was 6.05%. With `Nc1ccc(C#Cc2cncnc2Nc2ccc(OCc3cccc(F)c3)c(Cl)c2)cc1` the inhibition was 4.42%. `Cc1nc(-c2ccccc2)n2nc(NCCCN3CCOCC3)ncc12` showed an inhibition of 2.59%. With `CN(c1ccc(NC(=O)Nc2ccc(OC(F)(F)F)cc2)cc1)c1ccnc(Nc2cccc(S(N)(=O)=O)c2)n1` the inhibition was 83.2%. `COc1ccc(-c2nn3ncccc3c2-c2ccnc(Nc3cccc(C(F)(F)F)c3)n2)cc1` showed an inhibition of 12.7%. Molecule `COC(=O)c1ccc2c(c1)C(=Cc1cc(Br)c(O)c(Br)c1)C(=O)N2` has an inhibition of 17.1%. With `Cc1ccc2c(-c3ccnc(Nc4cccc(C(F)(F)F)c4)n3)c(-c3ccccc3)nn2n1` the inhibition was 53%. `NS(=O)(=O)c1ccc(Nc2cc(-c3cccc(O)c3)n[nH]2)cc1` was tested, and the inhibition was 8.1%. Molecule `COc1cc(/C=N/Nc2ncnc3c2cnn3C(C)C)ccc1O` has an inhibition of 58.5%. `Cc1ccc2c(c1)/C(=N/Nc1ccc(S(N)(=O)=O)cc1)C(=O)N2` showed an inhibition of 4.93%. With `OCc1ccc(-c2nc(-c3ccccn3)c(-c3ccc4c(c3)OCO4)[nH]2)cc1` the inhibition was 6.58%. `CC(C)c1ccc(Nc2nccc(-c3cnn4ncccc34)n2)cc1` was tested, and the inhibition was 7.45%. For `O=S(=O)(CCOCc1ccc(-c2ccc3ncnc(Nc4ccc(OCc5cccc(F)c5)c(Cl)c4)c3c2)o1)c1ccccc1`, the inhibition was 2.54%. `O=C1Nc2ccccc2/C1=C/Nc1ccc2[nH]c(=O)[nH]c2c1` showed an inhibition of 30.1%. `CCCN1CCCC(c2ccc(Nc3nc(Nc4cc(F)ccc4C(N)=O)c4cc[nH]c4n3)c(OC)c2)C1` (centres undefined) gave an inhibition of 7.83%. `CN(C)c1cc2c(Nc3ccc4c(cnn4Cc4ccccc4)c3)ncnc2cn1` gave an inhibition of 13.5%. With `CCS(=O)(=O)c1ccc(OC)c(Nc2nccc(N(C)c3ccc4c(C)n[nH]c4c3)n2)c1` the inhibition was 85%. `CCn1c(-c2nonc2N)nc2c(C#CC(C)(C)O)nc(OCCNC)cc21` was tested, and the inhibition was 5.53%. With `COc1cc(Nc2nccc(-c3cnn4ncccc34)n2)cc(OC)c1` the inhibition was 29.3%.
